# CYP2C19 act = cytochrome P450 2C19 (human) activation; P33261; 96,000 tested, under 10 active; activation factor at 5 µM; AID 1025; recombinant CYP2C19, luciferin-H EGE luminescence; hits give high values; 0 = fully inhibited enzyme, 1 = untreated enzyme;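 active means activation factor of at least 2 at 5 µM in the primary screen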
# Target sequence (P33261 whole entry, looked up): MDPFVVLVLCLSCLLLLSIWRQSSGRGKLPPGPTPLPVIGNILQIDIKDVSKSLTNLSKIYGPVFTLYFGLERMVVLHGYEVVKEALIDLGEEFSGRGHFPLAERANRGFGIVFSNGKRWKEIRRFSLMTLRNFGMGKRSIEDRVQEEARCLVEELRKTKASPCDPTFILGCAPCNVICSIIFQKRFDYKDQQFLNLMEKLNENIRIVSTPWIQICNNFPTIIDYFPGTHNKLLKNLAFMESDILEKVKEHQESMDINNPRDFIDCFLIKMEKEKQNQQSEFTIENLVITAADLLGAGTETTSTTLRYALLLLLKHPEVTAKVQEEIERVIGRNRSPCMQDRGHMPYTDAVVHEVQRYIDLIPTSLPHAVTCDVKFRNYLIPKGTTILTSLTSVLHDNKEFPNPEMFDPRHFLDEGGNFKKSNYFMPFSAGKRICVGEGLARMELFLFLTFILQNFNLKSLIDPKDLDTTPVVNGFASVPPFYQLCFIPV
# PostGolgi yeast = growth inhibition of a yeast mutant, post-Golgi transport screen. post-Golgi transport phenotypic cell assay. inhibition, % at 10 µM. actives 0.9% (n = 98,000);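 further: yeast cells grown in 1536-well plates; yeast grown about 18 h at 30C before absorbance read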
# PostGolgi ctrl = growth of the yeast control strain, post-Golgi counter-screen; AID 738; inhibition, % at 10 µM; efflux-deficient yeast background strain, growth absorbance A615, 16 h; actives 5% (n = 98,000)
# CYP2C19 inh = human CYP2C19 inhibition. P33261. CYP2C19 Supersomes, luciferin-H EGE luminescence, 30 min. inhibition, % at 5 µM. actives 21% (n = 96,000);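 active means CYP2C19 inhibition above a set limit at 5 µM in the primary screen, cut at about 50% in these data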
# CYP2C9 inh = blocks human cytochrome P450 2C9 | P11712 | inhibition, % at 5 µM | CYP2C9 Supersomes, luciferin-H conversion, luminescence | actives 20% (n = 96,000);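 active means blocking of liver enzyme CYP2C9 beyond about 50% at 5 µM, limit read from the data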
# CYP2C9 act = CYP2C9 (human) activation. P11712. recombinant CYP2C9, luciferin-H conversion, luminescence; hits give high values; factor 1 = untreated enzyme, 0 = blocked. activation factor at 5 µM. actives 1.4% (n = 96,000). AID 1024;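 active means activation factor of 2 or more for CYP2C9 at a 5 µM dose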
# Numbers stand for hits; - = inactive; . = no result shown. In the library only some 32% were active in any assay of this set; here they are far more common. Unless noted, no stated cut-off is given here; in the data, active means inhibition above about 30%; inactive means the rest.
SMILES,CYP2C19 act,PostGolgi yeast,PostGolgi ctrl,CYP2C19 inh,CYP2C9 inh,CYP2C9 act
CCCCNC(=O)c1ccc2c(c1)N(CC)C(=O)CS2,-,-,-,-,-,-
Fc1ccc(Br)cc1C1C=C(c2ccc(Br)cc2)Nc2ncnn21 (stereo unspecified),-,-,-,87,56,-
O=C(O)c1cccc(NC(=O)c2cccc(NC(=O)C3CCCO3)c2)c1 (stereo unspecified),-,-,-,-,-,-
CCOC(=O)c1c(C)[nH]c(C(=O)CSc2ccccc2)c1C,-,-,-,84.3,96.4,-
O=C(O)c1nn2c(c1Br)NC(c1ccccc1)CC2C(F)(F)F (stereo unspecified),-,-,32,-,-,-
CCCn1c(Cc2ccccc2)nnc1SCC(=O)N1CCOCC1,-,-,30,-,-,-
Cc1noc(C)c1COC(=O)CCC(=O)c1ccc(F)cc1,-,-,-,-,-,-
c1ccc(-c2nc(-n3ccnc3)nc(-n3ccnc3)n2)cc1,-,-,-,55.9,-,-
O=C(Nc1ccc(Oc2ccccc2)cc1)C1CCCO1 (stereo unspecified),-,-,-,58,-,-
Cc1cccc2c(=O)cc(C)n(CC(=O)N3CCOCC3)c12,-,-,-,-,-,-
CCN(CC)C(=O)CSc1nc(O)cc(=O)n1CC,-,-,-,-,-,-
COc1ccc2ccccc2c1C1CC(=O)N2CN(C3CCCCC3)CSC2=C1C#N (stereo unspecified),-,-,-,55,90,-
CCN1CCN(Cc2nc3c(c(=O)n(C)c(=O)n3C)n2Cc2cccc3ccccc23)CC1,-,-,-,-,-,-
C=CCn1c(SCn2nnc3ccccc3c2=O)nnc1-c1ccc(F)cc1,-,-,-,99,-,-
O=C(CN1CCN(c2ccc(Cl)cc2)CC1)Nc1ccc(F)c(F)c1,-,-,-,-,-,-
Nc1nc(N)c2sc3nc4c(cc3c2n1)CCC4,-,-,-,-,-,-
COc1ccc2c(c1)C(=NN)c1cc(OC)ccc1-2,-,-,-,-,61.8,-
CC(C)(C)OC(=O)N1CCC[C@H]1c1nnc(SCc2ccccc2F)o1,-,-,-,61,60,-
O=C(CCCSc1nc2ccccc2s1)NCc1ccco1,-,-,-,76,-,-
CC(C(=O)O)n1nc2ccccc2n1 (stereo unspecified),-,-,-,-,-,-
COc1ccc(OCC(=O)Nc2ncc3c(n2)CC(C)(C)CC3=O)cc1,-,-,-,-,-,-
Fc1ccc2[nH]c3c(N4CCN(C5CCCCC5)CC4)ncnc3c2c1,-,-,-,67,76,-
O=S(=O)(c1cccc2ccccc12)N1CCSC1,-,.,.,-,-,5.2
Cc1nn(Cc2ccc(Cl)c(Cl)c2)c(C)c1NC(=O)c1cc(-c2ccco2)on1,.,-,-,.,.,.
O=C1CCC([N+](=O)[O-])C(c2ccc(Cl)cc2Cl)N1 (stereo unspecified),-,-,-,-,-,-
SMILES,CYP2C19 act,PostGolgi yeast,PostGolgi ctrl,CYP2C19 inh,CYP2C9 inh,CYP2C9 act
CSc1nc(C)c(CCOC(=O)c2cccc(Cl)c2)c(=O)[nH]1,-,-,-,-,-,-
CCOc1c(CNCCN2CCOCC2)cccc1OC,-,-,-,-,-,-
COc1cc(C)ccc1OCCOCCOc1ccccc1Br,-,-,42,-,-,-
C=CCn1c(SCc2ccccc2C#N)nnc1-c1cc(Br)ccc1O,-,-,52.4,99.2,78.3,-
CCOC(=O)CN1C(=O)C(C)(C)Oc2ccc(C(=O)NC(C)(C)CC)cc21,-,-,-,-,-,-
CCOC(=O)N1CCN(C(=O)c2oc3ccc(S(=O)(=O)N4CCCCCC4)cc3c2C)CC1,-,-,-,80,73,-
O=C1CNCc2[nH]c3ccccc3c2N1c1ccccc1,-,-,31.6,-,-,-
CCN1CCN(C(=O)C2CCC(CNS(=O)(=O)c3ccccc3)CC2)CC1 (stereo unspecified),-,-,-,-,-,-
Cc1nn(C)c(C)c1Sc1ccc(Br)cc1,-,-,-,64,-,-
CC(C)n1c(SCC(=O)Nc2ccc3c(c2)OCO3)nc2c1c(=O)n(C)c(=O)n2C,-,-,-,-,55,-
COc1cccc(-c2nc(CS(=O)(=O)CC(=O)N3CCN(c4ccccn4)CC3)c(C)o2)c1,-,-,-,-,51,-
Cc1ccc(C(Sc2ccccc2)C(Cn2cncn2)C(=O)c2ccccc2)cc1 (stereo unspecified),-,-,-,92,63,-
O=C(c1cccc(F)c1)N1CCN(c2cccc(C(F)(F)F)c2)CC1,-,-,-,88,81,-
CCc1nnc(SCC(=O)NC2CCCCC2)nc1CC,-,-,-,-,-,-
CC(=O)C1=C(c2ccccc2)NC(=O)NC1c1ccccc1OCC(=O)NCc1ccccc1 (stereo unspecified),-,-,-,89.8,94.7,-
CCOc1ccccc1CN1C(=O)c2ccccc2C1C(=O)NCC1CCCO1 (stereo unspecified),-,-,-,-,-,-
CCCN(CCC)C(=O)Cn1c(=O)n(CCC(=O)NCCc2ccccc2)c(=O)c2ccccc21,-,-,-,-,72,-
CCOc1ccccc1NC(=O)/C=C/C(N)=O,-,-,-,-,-,-
Cc1cccc2cc(CN(Cc3ccco3)C(=O)N3CCCC3)c(=O)[nH]c12,-,.,.,-,-,-
Cc1cc(=O)oc(C)c1C(=O)Nc1c(C)n(C)n(-c2ccccc2)c1=O,-,-,-,-,-,-
c1ccc(-n2ncc3c2ncn2nc(-c4ccco4)nc32)cc1,-,-,-,-,-,-
COc1ccc(OC)c(NC(=O)CSc2ncccn2)c1,-,-,-,-,-,-
COC(=O)c1cc(-c2c(C)oc3cc(OC(C)C)ccc3c2=O)c(C)o1,-,-,-,60,67,-
O=C(NS(=O)(=O)c1ccccc1)c1ccccc1F,-,-,-,-,-,-
COc1ccc(CCNC(=O)c2n[nH]c(=O)c3ccccc23)cc1,-,-,-,-,-,-
Cc1ccc(S(=O)(=O)N2CCN(S(=O)(=O)N(C)C)CC2)c(C)c1,-,-,-,-,-,-
CC(C)CNC(=O)CCc1c[nH]c2ccccc12,-,-,-,84,-,-
Cc1cc2nc(CCN(C(=S)NCC(C)C)C3CCCC3)[nH]c2cc1C,-,-,-,-,-,-
CCN(CC)CCOC(=O)C12CC3CC(CC(C3)C1)C2,-,-,-,-,-,-
O=C(c1sc2ccccc2c1Cl)N(Cc1ccccc1)C1CCS(=O)(=O)C1 (stereo unspecified),-,-,-,52,68,-
